In the supplement of paper PMC6555819:

Tests used:
Experiment in all cases: PBM binding z-score (relative to random genomic background probes); higher = stronger binding; sequences stand for … in GC…GCGATTGACAGCGTAGAATGAAGG
[1] = test system: FXR:RXRa (NR concentration 270 nM, RXRa partner concentration 90 nM)
How it was run: (§1)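 Ligand-free nuclear receptor dimers were applied to custom Agilent 4×180K protein-binding microarrays whose double-stranded probes carried direct-repeat seeds, single-nucleotide variants, half-site ablations and random human genomic background sequences in 34-nt variable regions. Incubation lasted 1 h. Binding z-scores were computed against the random background probes from regression-normalized fluorescence.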

[2] = test system: LXRa:RXRa (NR concentration 270 nM, RXRa partner concentration 90 nM)
How it was run: as §1

[3] = test system: LXRa homodimer (NR concentration 270 nM)
How it was run: as §1

[4] = test system: LXRb:RXRa (NR concentration 270 nM, RXRa partner concentration 90 nM)
How it was run: as §1

[5] = test system: LXRb homodimer (NR concentration 270 nM)
How it was run: as §1

[6] = test system: PPARa:RXRa (NR concentration 270 nM, RXRa partner concentration 90 nM)
How it was run: as §1

[7] = test system: PPARg:RXRa (NR concentration 180 nM, RXRa partner concentration 90 nM)
How it was run: as §1

[8] = test system: PPARg:RXRa 270nM:90nM, anti-RXR (NR concentration 270 nM, RXRa partner concentration 90 nM)
How it was run: as §1

[9] = test system: PPARg:RXRa 30nM:10nM, anti-RXR (NR concentration 30 nM, RXRa partner concentration 10 nM)
How it was run: as §1

[10] = test system: PPARg:RXRa 90nM:30nM, anti-RXR (NR concentration 90 nM, RXRa partner concentration 30 nM)
How it was run: as §1

Sequence | PBM binding z-score [1] | PBM binding z-score [2] | PBM binding z-score [3] | PBM binding z-score [4] | PBM binding z-score [5] | PBM binding z-score [6] | PBM binding z-score [7] | PBM binding z-score [8] | PBM binding z-score [9] | PBM binding z-score [10]
ACTAGCAGACCAAGTTTGGGTCACTCAAACAAAG | -0.0358 | -0.0494 | -0.696 | 0.808 | -0.744 | 1.32 | -0.0128 | 0.182 | -0.186 | 0.531
CAAACTAGGTCACAGAGGTCAAAGTCCGTGCGTA | 7.61 | 6.66 | 7.31 | 6.24 | 2.21 | 6.66 | 10.2 | 8.58 | 6.84 | 8.64
TCATTTAGGTAAAGGTGAAAGTCGAACGATATGA | 1.18 | 1.46 | -0.167 | 1.52 | 0.32 | 3.21 | 3.2 | 4.48 | 4.39 | 4.9
CGAACTAGGTCATCCAGGACAGTGCATACATTGA | 4.36 | 2.32 | 0.87 | 2.15 | 0.0357 | 4.85 | 7.67 | 6.47 | 3.97 | 5.85
CCAGACAGGTGAAAGGTATCTCAGTCTGGTACGC | -0.129 | 0.0546 | -0.271 | 0.122 | -0.633 | 2.07 | 3.41 | 4.19 | 1.94 | 4.13
ACACCAAGGTGATCGTGAGGTCGTTGATACTAAC | 1.59 | 1.28 | 0.495 | 1.38 | -0.254 | 1.62 | 0.514 | 0.34 | -0.275 | 0.0177
CAAACTAGGTCACCGGAAGGTCAAAGACCGCATG | 5.97 | 5.91 | 4.14 | 4.91 | 1.03 | 6.19 | 9.78 | 7.64 | 5.86 | 7.65
GGAACGAGGGCATTCCAGTTGATAGCATGGCGAT | 1.15 | 1.43 | -0.298 | 0.454 | -0.264 | 1.42 | 0.909 | 0.848 | -0.214 | 0.301
AGAACGAGGGCACGCAGAGTTGATAGCAGAGTAG | 1.14 | 0.811 | -0.396 | 0.439 | -0.647 | 2.54 | 2.51 | 2.28 | 0.386 | 1.35
TAGCCTAGGTCATGGGACAGTATACCACGCGAAC | 5.01 | 3.4 | 0.47 | 3.01 | 0.331 | 4.29 | 3.92 | 3.74 | 1.14 | 2.55
TTACAAAGGTGAAGGTCGTTGATCCCTCTGTAGA | 3.61 | 2.92 | 0.147 | 2.33 | -0.453 | 3.81 | 3.92 | 4.48 | 2.28 | 4.11
TCTTGTAGATCAACAGGAGGTTAACAAAGATCGA | 0.166 | 1.73 | 0.274 | 1.3 | -0.158 | 1.69 | 0.373 | 1.39 | 2.62 | 1.92
CCGACTGGGGCATGGTTACCATAACGCACAGCCA | -0.978 | -0.621 | -0.461 | -0.438 | -1.07 | 0.0592 | 1.31 | 1.11 | -0.195 | 0.273
CCTACTGGGGCAAAAAGGTCATTGATGCCGATAA | 3.82 | 4.34 | 2.86 | 3.92 | 0.284 | 4.96 | 4.68 | 5.28 | 2.57 | 4.43
GTAGCAAGGTGAATAGGTCGTTGATGAGTAGGCG | 0.435 | 0.286 | -0.884 | 0.119 | -1.35 | 2.05 | 0.986 | 1.48 | 0.12 | 0.807
AGGCAAAGTTCAGGACGAGGTAACGTAAAGCACG | 4.22 | 3.64 | 1.15 | 1.9 | 0.202 | 3.37 | 3.33 | 4.04 | 1.44 | 3.05
TAGCGTAGGTCATTGGGCCAGTATAGTACGCATC | 4.93 | 3.92 | 0.617 | 2.84 | 0.375 | 4.15 | 3.75 | 3.91 | 1.25 | 2.52
TCTATTATTTGATTAGGGCAACCGAAACAGCGGA | 0.94 | 0.738 | 1.29 | 1.08 | 1.33 | 1.34 | 0.291 | 2.43 | 4.02 | 3.25
CCTAGCAGGCCGGGGTCACTCAAGCATTTCGCTT | 4.66 | 3.63 | -0.0184 | 3.88 | -0.234 | 4.93 | 2.5 | 3.86 | 0.906 | 2.54
CCTAGCACGCCAATCTGGGTCACTCAAGGCTTGA | 0.513 | 0.503 | -0.0137 | 0.788 | -0.333 | 2.88 | 1.61 | 2.16 | -0.246 | 1.13
GCGACTGGGGCATCCGCAGGTTACCATAACTTAA | -0.134 | -0.356 | -0.324 | 0.722 | -0.515 | 1.06 | 0.756 | 0.848 | -0.543 | 0.0228
TCTGCTAGGTCAGTTCGTCAGCTAACGAGCTGCC | 0.654 | 0.387 | -0.691 | 0.0408 | 0.21 | 0.896 | 0.0243 | 1.38 | 1.37 | 1.51
ACAGACAGGTGAGTGAAAGTAACTCAGCTGGACG | 0.0251 | 0.239 | -0.514 | -0.461 | -0.641 | -0.0542 | 0.742 | -0.29 | -0.67 | -0.542
TCTAGCAGGCCAGAGGCTCACTCAAGAGGTACGG | -1.6 | -1.07 | -0.954 | -0.966 | -1.81 | -0.344 | 0.578 | 1.01 | 1.38 | 1.21

Sequence | PBM binding z-score [1] | PBM binding z-score [2] | PBM binding z-score [3] | PBM binding z-score [4] | PBM binding z-score [5] | PBM binding z-score [6] | PBM binding z-score [7] | PBM binding z-score [8] | PBM binding z-score [9] | PBM binding z-score [10]
CTGACTGGGGCAAAGGTTACCATACTCAGTACGA | 1.83 | 1.87 | -0.166 | 3.05 | -0.352 | 6.09 | 11.3 | 9.42 | 9.13 | 10.2
CCGACTGGGGCAAGGTGACCATAACGCACAGCCA | -0.279 | -0.424 | -0.369 | -0.293 | -1.35 | 0.808 | 1.99 | 1.81 | -0.0516 | 0.949
TGAATGAGGTTATAAGATCTGGGAACGTTGCAAA | 1.32 | 1.03 | -0.215 | 1.06 | -0.0795 | 2.54 | 1.01 | 1.83 | 0.892 | 1.58
TCGTGTAGGTTACCAATGGGGCATTCAGCTTTCT | 0.486 | 1.81 | 0.0515 | 1.44 | 0.0224 | 1.43 | -0.0806 | 1.21 | 2.25 | 1.67
TCGAGTAGGTTAGGGGAATTCAGAATGGCGTCGA | -0.0318 | -0.209 | -0.147 | 0.224 | -0.435 | 0.565 | 0.159 | 1.02 | 1.11 | 1.18
GCTGCTAGGTCAGGTGGGTCAGCTAACGGGTACG | 1.62 | 1.2 | -0.394 | 0.981 | -0.0608 | 2.34 | 1.65 | 1.61 | -0.279 | 0.851
ATCGAAAGGTCGAGGGGAGTATAGAGAAAGGGAA | 4.46 | 3.49 | 0.308 | 2.92 | 1.64 | 4.58 | 2.97 | 3.17 | 1.13 | 2.36
CAAACTAGGTCATTGACAGGACAGTGAATAGTAA | 4.7 | 3.38 | 0.946 | 2.29 | 0.688 | 4.71 | 7.82 | 6.85 | 3.97 | 6.16
GTACCAAGGTGAATAGGTCGTTGCTGAGTAGGCG | 0.799 | 0.799 | -0.43 | 0.493 | -0.623 | 2.23 | 1.21 | 1.71 | -0.00379 | 1.18
CCTACTGGGCCAAGGTCATTGGTCAGTCAAAGCA | 3.51 | 2.93 | 1.17 | 2.84 | -0.423 | 4.01 | 4.31 | 4.6 | 1.68 | 3.55
CGAACTAGGTCATCCAGGACAGTGGATACATTGA | 4.72 | 2.32 | 0.245 | 1.99 | 0.307 | 4.9 | 7.83 | 5.84 | 4.33 | 5.96
GCTAGTTGGTCAGTAAAAGGTCATACACCGGTCG | 3.17 | 4.37 | 5.64 | 3.93 | 0.896 | 4.45 | 2.95 | 4.03 | 2.15 | 3.55
GGAACGAGGGCAAAGCTGATAGCATCTGTCGACG | 0.392 | 0.366 | -0.605 | -0.126 | -0.711 | 1.68 | 1.5 | 1.78 | 0.251 | 1.17
TCTCGGAGGACACGAAAGGTCATAGCTCGACATC | 4.39 | 5.36 | 5.67 | 4.45 | 0.51 | 4.49 | 2.19 | 3.86 | 3.01 | 3.37
ATATGTAGGTTACATCCGGGTGATTCAGGCTATG | 0.452 | 4.47 | 0.517 | 1.64 | 0.268 | 3.54 | 5.24 | 4.39 | 1.74 | 3.56
CGTTAAAGTTCAAGGTAACGTAACAGAAAGCAGC | 6.06 | 5.3 | 2.94 | 3.2 | 1.15 | 4.56 | 3.3 | 4.01 | 1.81 | 3.27
CCTAGCAGGCCAGGGTCACTCATGCATTTCGCTT | 1.41 | 1.5 | -0.432 | 1.72 | -0.832 | 2.91 | 0.947 | 1.24 | -0.332 | 0.442
ACAGACAGGTGATGAAGGTGACTCAGGCTATCAT | 0.202 | 0.0616 | -0.267 | 0.143 | -0.348 | 0.764 | 0.82 | 0.457 | -0.1 | 0.274
CAAACTAGGTCAAGAGGTCGAAGTCCGCTTCCCG | 5.04 | 4.11 | 1.22 | 2.77 | 0.502 | 5.23 | 8.83 | 7.41 | 5.95 | 7.63
TCTTTTAGATCAATAGAGGTTAAGAAAGTGCGCT | 1.13 | 4.04 | 0.769 | 2.06 | 0.963 | 2.16 | 0.209 | 2.08 | 3.57 | 2.92
CCTTCTGGGCCACGAAAGGTCATTGATTCAGTGA | 4.23 | 5.51 | 4.66 | 4.55 | 0.628 | 4.97 | 3.74 | 4.4 | 1.82 | 3.94
TCGAGTAGGTTAGTAGGGGCATTCAGCCAACATA | 0.292 | -0.0612 | -0.0759 | 0.774 | -0.216 | 1.29 | 1.01 | 1.82 | 0.971 | 1.35
CAAACTAGGTCACGAAAGGTTAAAGTCGAATGAC | 5.89 | 7.18 | 3.46 | 5.5 | 0.758 | 6.04 | 9.67 | 7.92 | 5.98 | 8.04
CAGCCTAGGTCAGTGCCAGTATAGGAGGAACGTT | 0.914 | 0.456 | -0.00279 | 0.349 | -0.648 | 1.17 | 0.469 | 0.475 | -0.196 | 0.0661
